A selection: hits, their analogues and other compounds. The true share with any hit is near 0.92%.
AGP1-GFP MLPCN: alters AGP1-GFP fluorescence in TOR pathway yeast screen | AID 2066 | GFP response vs DMSO, % at 10 µM | S. cerevisiae AGP1-GFP multiplex flow cytometry, 3 h; GFP as percent of DMSO wells | actives 0.02% (n = 320,000);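 active = GFP response relative to DMSO above a set limit, near screen average plus 3 SD, cut at about 150% in these data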;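 also: median GFP channel fluorescence of the gated AGP1 strain per well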
LAP4-GFP MLPCN: modulators of TOR pathway LAP4-GFP in S. cerevisiae; actives 0.34% (n = 320,000); GFP response vs DMSO, % at 10 µM; AID 2023; S. cerevisiae LAP4-GFP multiplex, flow cytometry GFP, 3 h; median GFP as percent of DMSO wells;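 active = GFP response vs DMSO above a set limit, about the screen mean plus 3 SD, cut at about 150% in these data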
RPL19A TOR yeast: modulators of TOR pathway RPL19A-GFP in S. cerevisiae; S. cerevisiae RPL19A-GFP strain, flow cytometry, 3 h; stronger effect = lower value; percent response vs DMSO, % at 10 µM; actives 0.3% (n = 330,000); AID 2025;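 active = percent response vs DMSO below 50%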;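 also: median channel GFP fluorescence of the barcoded RPL19A-GFP strain; ratio of sample median GFP to plate DMSO average so 100% = DMSO; lower means less RPL19A-GFP as with rapamycin TOR inhibition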
CIT2-GFP yeast: modulators of TOR pathway CIT2-GFP in S. cerevisiae; actives 0.065% (n = 320,000); S. cerevisiae CIT2-GFP strain, flow cytometry, 3 h; 100 means same as DMSO wells; AID 2029; GFP response vs DMSO, % at 10 µM;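 active = GFP response relative to DMSO above a set limit, near the screen mean plus 3 SD, cut at about 150% in these data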;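 also: ratio of well median GFP fluorescence to mean of DMSO wells on the plate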
MEP2 TOR yeast: alters MEP2-GFP fluorescence in TOR pathway yeast screen. S. cerevisiae MEP2-GFP strain, flow cytometry GFP, 3 h; 100% = DMSO control level. GFP response vs DMSO, % at 10 µM. actives 0.51% (n = 330,000);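 active = GFP response versus DMSO above a set limit, roughly screen mean plus 3 SD, cut at about 180% in these data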;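 also: median GFP fluorescence of the barcode-gated MEP2-GFP cells per well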
LAP4-GFP pick2: second confirmation of modulators of TOR reporter LAP4-GFP in yeast; shares compounds with LAP4-GFP MLPCN; actives 20% (n = 590); S. cerevisiae LAP4-GFP strain, flow cytometry GFP, 3 h; GFP response vs DMSO, % at 10 µM; AID 2621;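 active = GFP signal as percent of the solvent control above about 150%, meaning raised reporter expression, limit read from the data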;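 also: ratio of well median GFP fluorescence to plate DMSO mean so 100% = DMSO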
MEP2 cherry2: second confirmation of modulators of TOR reporter MEP2-GFP in yeast | GFP response vs DMSO, % at 10 µM | shares compounds with LAP4-GFP MLPCN | actives 10% (n = 590) | S. cerevisiae MEP2-GFP strain, flow cytometry GFP, 3 h | AID 2622;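 active = GFP signal above 150% of the solvent control wells, that is a rise of more than half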;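 also: median channel GFP fluorescence of all gated yeast cells per well; ratio of median GFP to plate DMSO average so 100% = DMSO level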
RPL19A-GFP pick2: reconfirmed modulator of RPL19A-GFP TOR reporter in yeast. shares compounds with LAP4-GFP MLPCN. actives 3% (n = 590). GFP response vs DMSO, % at 10 µM. S. cerevisiae RPL19A-GFP strain, flow cytometry GFP, 3 h; stronger effect = lower value; 100% means same as DMSO wells;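 active = under 65% GFP response relative to DMSO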;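 also: median GFP channel fluorescence per well over the all cells gate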
CIT2-GFP pick2: yeast CIT2-GFP TOR reporter modulation, second cherry pick. shares compounds with LAP4-GFP MLPCN. S. cerevisiae CIT2-GFP strain, flow cytometry GFP, 3 h; DMSO control wells read 100%. GFP response vs DMSO, % at 10 µM. actives 8% (n = 590). AID 2624;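 active = GFP response vs DMSO above about 150%, limit read from the data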;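 also: median green fluorescence per well over all gated yeast cells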
AGP1 GFP CP2: second confirmation of modulators of TOR reporter AGP1-GFP in yeast; percent response vs DMSO, % at 10 µM; AID 2643; shares compounds with LAP4-GFP MLPCN; 590 tested, under 10 active; S. cerevisiae AGP1-GFP strain, flow cytometry GFP, 3 h;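 active = over 150 percent of DMSO response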;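 also: median GFP channel fluorescence over all cells without mother daughter split; sample median GFP divided by mean DMSO control so 100% equals DMSO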
s288c autofluor: yeast s288c autofluorescence artifact, counter-screen. 610 tested, under 10 active. fluorescence change (kMESF span) at 33 µM. shares compounds with LAP4-GFP MLPCN. S. cerevisiae s288c, 520 nm autofluorescence, flow cytometry, 3 h; stronger effect = higher value; zero means same as solvent-only cells;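 active = fluorescence span over the dose series, or activity score, above about 33, limit read from the data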
s288c autofl DR: counter-screen for autofluorescence of TOR hits in yeast s288c | shares compounds with LAP4-GFP MLPCN | S. cerevisiae s288c parental, compound autofluorescence, flow cytometry, 3 h | fluorescence change (span) at 33 µM | 110 tested, under 10 active | AID 488829;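 active = fluorescence change span, or the activity score built from it, above 25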
TORC1 bypass: compounds blocking wildtype yeast growth but not TORC1 bypass cells; shares compounds with LAP4-GFP MLPCN; S. cerevisiae BY4741 spot growth rating, 48-72 h; stronger effect = lower value; growth rating (0-3) at 30 µM; AID 504456; 120 tested, under 10 active;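 active = growth rating at most 1 for wild type yeast while the TORC1 bypass strain still grows fully, rated 3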
* hit, by the source's call; · = no result shown; + = active, no number; [ ] = another dose, or the depositor's remark.

SMILES	AGP1-GFP MLPCN	LAP4-GFP MLPCN	RPL19A TOR yeast	CIT2-GFP yeast	MEP2 TOR yeast	LAP4-GFP pick2	MEP2 cherry2	RPL19A-GFP pick2	CIT2-GFP pick2	AGP1 GFP CP2	s288c autofluor	others
Cc1ccc(NC(=O)c2ccc(Cl)c(N3C(=O)C=CC3=O)c2)cc1	60.6	129.2	49.6*	68.9	94.8	·	·	·	·	·	1.4	s288c autofl DR=1.31;TORC1 bypass=3
CCCOCc1ccc(O)c2ncccc12	96.5	117.0	98.6	108.8	98.2	·	·	·	·	·	·
Cc1ccc2nc3c(cc(C(=O)NCC4CCCO4)c(=N)n3C3CCCC3)c(=O)n2c1 (stereo unspecified)	88.9	88.4	50.8	94.0	104.1	105.2	110.0	97.8	104.3	102.0	·
CC(Oc1cccc(Cl)c1)C(=O)Nc1nc(-c2ccccn2)cs1 (stereo unspecified)	111.2	171.0*	91.0	92.0	105.3	·	·	·	·	·	0.71
Cc1ccc(SCC(=O)NNC(=O)CCS(=O)(=O)c2ccccc2)cc1	107.0	91.3	104.0	123.7	113.8	·	·	·	·	·	·
CN1CCN(C(=O)c2cc(COc3c(F)cccc3F)on2)CC1c1ccccc1 (stereo unspecified)	119.5	157.9*	95.9	86.7	101.4	141.3	163.1*	109.5	115.3	110.2	1.72	s288c autofl DR=0.87;TORC1 bypass=0
O=C1OC(c2ccc(F)cc2)=C/C1=C\c1ccc([N+](=O)[O-])o1	99.1	291.4*[may fluoresce green]	136.2	216.7*[may fluoresce green]	647.2*[may fluoresce green]	667.3*	+	191.8	990.6*	174.0*	·
COc1ccc(OCc2ccc(/C=N\NC(=O)c3sccc3C)o2)cc1	94.0	66.5	105.7	91.5	101.9	·	·	·	·	·	·
COc1ccc(CCNC(=O)C(=O)NCC2CCCN2S(=O)(=O)c2ccccc2)cc1OC (stereo unspecified)	101.6	98.6	98.5	78.9	97.8	·	·	·	·	·	·
Cc1ccc(SCC(=O)NNC(=O)CCS(=O)(=O)c2ccc(C)cc2)cc1	115.0	219.4*	76.4	86.9	108.9	105.2	101.3	98.7	102.9	98.8	·
COC(=O)CCCC1=CC2=CC(=O)C(C)(OC(=O)CCc3ccccc3)C(=O)C2=CO1 (stereo unspecified)	50.8	155.7*	88.3	51.1	88.0	111.5	93.2	102.8	101.8	88.7	-0.2
COC(=O)CCC(=O)OC1(C)C(=O)C=C2C=C(c3ccsc3)OC=C2C1=O (stereo unspecified)	93.7	93.9	101.6	86.8	104.1	·	·	·	·	·	·
O=C1CCCN2N=C(SCC(=O)N3CCCCC3)SC2=N1	60.6	92.5	57.9	96.6	142.7	99.0	101.5	100.2	97.2	100.8	·
O=S1(=O)C=C(Sc2nc3ccccc3s2)c2ccccc21	90.0	172.1*	91.7	86.8	91.2	175.0*	106.5	103.8	141.4	94.3	0.2
C/C(=N\NC(=O)c1cc(Br)ccc1O)c1ccccn1	96.0	119.7	108.4	89.0	118.2	·	·	·	·	·	·
CCO[C@H]1OC(C(=O)N2CCOCC2)=C[C@@H](c2cn(C(C)=O)c3ccccc23)[C@@H]1CCCO	119.6	222.6*	74.4	111.2	507.0*	99.2	96.1	100.4	102.9	100.3	·
N#C/C(=C\c1cc(Br)ccc1F)C(=O)NC1CC1	98.1	156.0*	98.4	74.4	93.7	155.8*	111.5	94.8	122.1	101.6	0.51
O=C(/C=C/c1ccccc1)NC(=S)NNC(=O)Cc1cccs1	94.4	106.9	95.3	77.1	107.0	104.2	101.3	96.3	102.9	100.2	0.2
